Bioassay records deposited in PubChem by several laboratories.
CYP2C19 inh: inhibitors of human CYP2C19 | P33261 | CYP2C19 Supersomes, luciferin-H EGE luminescence, 30 min | inhibition, % at 5 µM | 96,000 compounds, 21% hits | AID 778;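 active = CYP2C19 inhibition above a set limit at 5 µM in the primary screen, cut at about 50% in these data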;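 note: plate controls were negative control wells for no effect and 2.5 mM tranylcypromine positive control for full effect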
Cav32 inh: inhibitors of human Cav3.2 T-type calcium channel; 100,000 compounds, 4% hits; Cav3.2-expressing cells, Fluo-4 calcium fluorescence FDSS; hits give low values; O95180; B-score at 10 µM;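 active = single-dose well whose peak fluorescence ratio is a statistical outlier from its plate by either plate-standardised score or position-corrected B-score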
CYP2C9 act: activators of human CYP2C9; P11712; recombinant CYP2C9, luciferin-H conversion, luminescence; hits give high values; factor 1 = untreated enzyme, 0 = blocked; activation factor at 5 µM; 96,000 compounds, 1.4% hits; AID 1024;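 active = activation factor of 2 or more for CYP2C9 at a 5 µM dose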;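 note: 0 = sulfaphenazole-blocked wells and 1 = vehicle-only wells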
CYP2C19 activ: cytochrome P450 2C19 (human) activation | activation factor at 5 µM | P33261 | 96,000 tested, under 10 active | recombinant CYP2C19, luciferin-H EGE luminescence; hits give high values; 0 = fully inhibited enzyme, 1 = untreated enzyme;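 active = activation factor of at least 2 at 5 µM in the primary screen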;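 note: 0 = wells with 2.5 mM tranylcypromine and 1 = vehicle-only wells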
CYP2C9 inh: blocks human cytochrome P450 2C9; P11712; CYP2C9 Supersomes, luciferin-H conversion, luminescence; inhibition, % at 5 µM; 96,000 compounds, 20% hits; AID 777;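 active = blocking of liver enzyme CYP2C9 beyond about 50% at 5 µM, limit read from the data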
The depositor's hits bear a star; . = not tested or not shown. A selection: hits, their analogues and other compounds. The true share with any hit is near 27%.

SMILES | CYP2C19 inh | Cav32 inh | CYP2C9 act | CYP2C19 activ | CYP2C9 inh
Cc1ccc(C(=O)/C=C/c2ccccc2)o1 | 69* | 0.12 | 0.4 | 0.3 | 57*
O=C(Nc1ccc(Cl)cc1Cl)C1=Cc2ccccc2OC1 | 10 | -0.0091 | 1.2 | 0.9 | -16
Nc1cccnc1Sc1cc(Cl)cc(Cl)c1 | 48 | -0.15 | 1.7 | 0.5 | -72
CC(=O)N1CCCc2cc(S(=O)(=O)NC(C(=O)NC(C)c3ccccc3)C(C)C)ccc21 (stereo unspecified) | 10 | 0.85 | 0.9 | 0.9 | 13
O=C(CSc1n[nH]c(-c2ccc(Cl)cc2Cl)n1)Nc1ccccn1 | 30 | . | 0.3 | 0.7 | 72*
C#CCN1C(=O)C(O)(CC(=O)c2ccc3c(c2)OCCO3)c2ccccc21 (stereo unspecified) | 77* | -3.8* | 0.8 | 0.2 | 19
CCOC(=O)C1=NN(c2ccc(Cl)cc2)C(c2ccccc2)CC1=O (stereo unspecified) | . | -2.7 | . | . | .
C=CCn1c(N)cc(=O)nc1SCC(=O)Nc1ccc2ccccc2c1 | . | -2 | . | . | .
COC(=O)c1ccsc1NC(=O)CSc1nnnn1-c1ccccc1SC | 6 | -0.0077 | 2* | 0.9 | -98
CC1(C)Cn2c(nnc2-c2cccc(O)c2)S1 | 17 | -0.75 | 0.9 | 0.8 | 10
Cc1ccc(CNC(=O)[C@@H]2CCC(=O)N2Cc2ccco2)cc1 | 32 | -0.016 | 1 | 0.7 | 4
C[C@@H](C(=O)NCCc1c[nH]c2ccccc12)[C@@H]1C[C@@]1(C)[C@@H](NC(=O)OCc1ccccc1)c1ccccc1 | . | -0.65 | . | . | .
CCCCCN(C(=O)NC(=O)Nn1cnnc1)S(C)(=O)=O | -3 | -1.1 | 1.1 | 1 | -8
O=C1CCC(=O)N1c1nc2nc(-c3ccccc3)cc(-c3ccccc3)n2n1 | 12 | 1.2 | 0.7 | 0.9 | 27
O=C1CC(C(=O)O)C2(CCCC2)O1 (stereo unspecified) | . | -0.15 | . | . | .
Cc1cc(NC(=O)CC23CC4CC(C2)CC(CC(=O)Nc2cc(C)on2)(C4)C3)no1 | 14 | 0.0092 | 0.9 | 0.9 | 11
O=C(O)CCC(=O)Nc1ccc(OCC(=O)O)cc1 | -19 | -0.57 | 1.3 | 1.2 | -27
CC(C)CN(CC(C)C)C(=O)Cc1coc2ccc3ccccc3c12 | 40 | -4.9* | 0.9 | 0.6 | 12
Cc1ccc(CNC(=O)CS(=O)(=O)CC(=O)O)cc1 | 7 | -0.22 | 0.9 | 0.9 | 6
S=C(c1ccc[nH]1)N1CCOCC1 | . | 0.63 | . | . | .
Cc1cc(C)nc(SCCn2c(N3CCCCC3)nc3c2c(=O)n(C)c(=O)n3C)n1 | -10 | 0.64 | 0.9 | 1.1 | 11
CC1(C)NC(=O)N(CCOCCOc2c(Cl)cc(Cl)cc2Cl)C1=O | 56* | 0.1 | 0.6 | 0.4 | 40
C#CCNC(=O)C1=C[C@@H](C2CC2)C[C@@H](OCc2ccc(CO)cc2)O1 | . | -0.00082 | . | . | .
C=CCc1cc(/C=N/NC(=O)CSc2nnc(CCCc3ccc(OC)cc3)o2)cc(OC)c1O | 89* | -0.4 | 0.2 | 0.1 | 80*
CN(C)S(=O)(=O)N(CC(=O)Nc1ccccc1F)c1ccccc1 | . | -0.58 | . | . | .
SMILES | CYP2C19 inh | Cav32 inh | CYP2C9 act | CYP2C19 activ | CYP2C9 inh
COc1ccc(S(=O)(=O)N(Cc2nc3ccccc3c(=O)[nH]2)C2CCCC2)cc1 | 85* | -1 | 0.1 | 0.2 | 94*
CCCCOc1ccccc1C1C(C(N)=O)=C(C)Nc2nnnn21 (stereo unspecified) | -2 | 0.99 | 1 | 1 | -1
CCOCC(=O)Nc1nc(-c2ccccc2)c(CC)s1 | -1 | -0.19 | 0.7 | 1 | 31
N#Cc1c(N)sc2c1CCN(CCc1ccccc1)C2 | . | -0.4 | . | . | .
C=CCn1c(=O)c2ccccc2n2c(SCC(=O)Nc3cc(C)on3)nnc12 | 31 | 1.1 | 0.5 | 0.7 | 50*
COc1ccc(N=c2oc3c(OC)cccc3cc2C(=O)NCc2ccco2)cc1OC | 50* | -1.9 | 0.3 | 0.5 | 72*
O=C(c1cc2ccccc2o1)c1nc2c(n1O)CCCCC2 | -10 | -1.3 | 0.8 | 1.1 | 21
C=C(c1ccc(O)cc1)c1ccc(O)cc1 | 96* | -0.47 | 0 | 0 | 98*
Cc1sc2nc(SCC(=O)NCc3ccco3)[nH]c(=O)c2c1C | -17 | -0.05 | 0.7 | 1.2 | 33
COc1ccc(S(=O)(=O)N2CCN(C(=O)c3ccco3)CC2)cc1OC | 45 | 0.82 | 1.1 | 0.6 | -6
CC(C)C(=O)NC(c1ccc([N+](=O)[O-])cc1)c1c(O)ccc2ccccc12 (stereo unspecified) | 4 | 0.47 | 0.9 | 1 | 9
Clc1ccc(-c2nnc(SCc3ccon3)o2)c(Cl)c1 | 97* | -0.77 | 0.4 | 0 | 62*
C=CCS/C(=N\n1cnc2ccccc2c1=O)N(CC)CC | 96* | 0.73 | 0.4 | 0 | 63*
COc1ccccc1C(=O)N1CCN(c2cccc(C(F)(F)F)c2)CC1 | 92* | -2.1 | 0.3 | 0.1 | 68*
COCc1cc(=O)[nH]c2cc(NC(=O)C3CC3)c(C)cc12 | 9 | 0.77 | 1 | 0.9 | 4
COC(=O)c1cnn(C(=O)c2cc(OC)ccc2Br)c1N | 19 | 0.18 | 2* | 0.8 | -102
Cn1c(Cl)cnc1C(O)c1ccccc1 (stereo unspecified) | 12 | 0.6 | 0.9 | 0.9 | 8
CC1=C(C(=O)OCCOC(C)C)C(c2cc3c(cc2Br)OCO3)C2=C(CCCC2=O)N1 (stereo unspecified) | 89* | 0.062 | 0.8 | 0.1 | 23
CC(=O)NCCn1c(SCc2ccccc2C)nc2ccccc2c1=O | 79* | -0.72 | 0 | 0.2 | 98*
Cc1sc2nc(SCC(=O)NCc3ccco3)n(CCc3ccccc3)c(=O)c2c1C | 40 | -1.1 | 0.3 | 0.6 | 65*
CC(C)CCOP(=O)(c1ccc(N(C)C)cc1)C(O)c1ccccc1F (stereo unspecified) | 74* | . | 0.5 | 0.3 | 48
COc1ccc(/C=N/c2oc(-c3ccccc3)cc2C#N)cc1OC | 54* | 0.56 | 0.6 | 0.5 | 38
O=C(Oc1ccc(N(Cc2cccs2)C2=NS(=O)(=O)c3ccccc32)cc1)c1ccccc1F | 69* | -0.88 | 0 | 0.3 | 97*
Cc1cc(C(=O)CSc2nnc(-c3ccc(F)cc3)o2)c(C)n1CC1COc2ccccc2O1 (stereo unspecified) | 45 | -2.7 | 0.5 | 0.5 | 54*
CCSc1nnc(NC(=O)C(CC)(C(F)(F)F)C(F)(F)F)s1 | 33 | -4.1 | 0 | 0.7 | 98*
SMILES | CYP2C19 inh | Cav32 inh | CYP2C9 act | CYP2C19 activ | CYP2C9 inh
CCOC(=O)c1ccc(Cn2cnc3ccccc3c2=O)cc1 | 62* | -0.047 | 0.5 | 0.4 | 55*
O=C(Nc1ccccc1N1CCN(C(=O)c2ccc(Cl)cc2)CC1)c1ccc2c(c1)OCO2 | 90* | -1.4 | 0.2 | 0.1 | 84*
COc1cc(-c2nnc(COc3ccc4ccccc4c3)o2)cc(OC)c1OC | 46 | . | 0.5 | 0.5 | 49
OCCN(Cc1ccccc1)Cc1cccc(Cl)c1Cl | 93* | -1.3 | 0.2 | 0.1 | 76*
CCOC(=O)c1c(C2COc3ccccc3O2)csc1NC(=O)c1ccccc1 (stereo unspecified) | 17 | -1.1 | 0.3 | 0.8 | 71*
CCOC(=O)c1cnc(SC)nc1Nc1cccc(F)c1 | 35 | 0.64 | 0.3 | 0.6 | 70*
Cc1cccc(CSC2=NCCN2C(=O)c2ccco2)c1 | 42 | -0.67 | 1 | 0.6 | -2
Cc1ccsc1C1C=C(c2cccc(Br)c2)Nc2ncnn21 (stereo unspecified) | 62* | -4.6 | 0.4 | 0.4 | 62*
